Screening data (PubChem BioAssay)
The entries come from a sample that favours hits as a whole.
EZH2 inh: inhibitors of human EZH2/PRC2 methyltransferase; 57,000 tested, 0.35% active; inhibition, % at 12.5 µM; Q15910; PRC2 H3K27 methylation, DELFIA TRF, 1 h;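 active = mean inhibition of replicates at least 50% and every single replicate also reaching 50%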;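 also: dimethyl H3K27 on biotinylated H3 21-44 peptide detected by antibody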
A number is an active result; 0 = inactive.

SMILES	EZH2 inh
CC(C)(C)ONC(=O)CN=[N+]=[N-]	0
CCCCC/C=C/C/C=C/C/C=C/C/C=C/CCCC(=O)Nc1ccc(O)cc1	69
CCCCC/C=C\C/C=C\C/C=C\C/C=C\CCCC(=O)NCc1ccc(O)c(OC)c1	0
[N-]=[N+]=Nc1cccc(C(=O)O)c1	0
CCC(=O)Nc1ccc(Cl)c(Cl)c1	0
